In the OligoGym collection:

Target: APLNR
Assay: pooled miR-30 sensor sort-seq; sequence = guide strand
Settings: shRNA
Also: reference of the scale not given here.

Sequence | sensor-assay potency score (higher = more potent)
AAGTACAACACACACAGACAAG | -1.41
TTATCTGCTGACACACAGCCCA | -0.574
TTGACGAAGATGAGGTAGCTGC | -0.686
TTCACTTTCATAGTCCTCCAAG | -0.567
TGGATTTCTCGTGCATCTGTTC | -1.45
TTTGAGGACAGCTCTGGGCAGA | -0.516
TAGCACTGCACCTTAGTGGTGT | 0.437
TTGACGTAGCTGATGCAGGTGC | 0.046

Target: APOA1
Assay: as above
Settings: shRNA

Sequence | sensor-assay potency score (higher = more potent)
TTCTCTTGCAGCTCGTGCAGCT | -0.213
AACTGGGACACATAGTCTCTGC | -0.955
TGTCTTTGAGCACATCCACGTA | -1.2
TGGGACACATAGTCTCTGCCGC | -0.692
TTGCAGCTCGTGCAGCTTCTGG | -1.14
TCAGCTTCTCTTGCAGCTCGTG | -1.07
TACTCGGCCAGTCTGGCGCCGC | -0.96
TTAGGTTTAGCTGTTTTCCCAA | 0.243
TTCTTCTGGAAGTCGTCCAGGT | -0.431
TTAGCTGTTTTCCCAAGGCGGA | -1.3
TAGGTTTAGCTGTTTTCCCAAG | -1.2
TTTAGCTGTTTTCCCAAGGCGG | -0.584
TTGAGCACATCCACGTACACAG | -0.115
TTGGCCTTCTCGCTGAGCGTGC | -0.4
TAGAGCTCCATCTCCTCCTGCC | 0.375
TCTTGCTGCCAGAAATGCCGAG | -0.701
TTTGAGCACATCCACGTACACA | -1.01
TAGCTGTTTTCCCAAGGCGGAG | -1.51
TTGTCAAGGAGCTTTAGGTTTA | -0.808
TTGGAGCTCTGCGCGCAGCGGC | -1.17
TCGCGCAGCTTGCTGAAGGTGG | -0.684

Target: APOA4
Assay: as above
Settings: shRNA

Sequence | sensor-assay potency score (higher = more potent)
TTCTGGTCGATCTTGGCCTTGA | -0.621
TCGGCGTTCTTCTTCATCTGGA | -0.527
TCTTTCTCCTTGAAGGTGCTGA | 0.0406
TCGGAACTCCTCCACCTGCTGG | -1.28
AAGTAGTCCCACATCACCGTGG | -0.243
TTGAGCTCCTCCACGTTCTGGT | 0.494
TTCTTCTTCATCTGGAAGGTCA | -0.417
TGAAGTAGTCCCACATCACCGT | -0.0577
TCGATCTTGGCCTTGAGCTCGT | -0.264
TTCTTCATCTGGAAGGTCAGGC | 0.31
TTGGCCTTGAGCTCGTCGGCGT | -0.576
